Screening results from PubChem BioAssay.
BoNT F protease: BoNT F light chain protease inhibition | AID 588497 | inhibition, % at 10 µM | Multiplex microsphere protease cleavage assay, flow cytometry | actives 0.22% (n = 360,000); in the data active means inhibition above about 35%, passing the limit was not always enough; inconclusive means no clear call, values can overlap the other calls
BoNT-A LC inh2: inhibitors of Botulinum neurotoxin A light chain protease; multiplex microsphere protease substrate cleavage, flow cytometry; inhibition, % at 10 µM; actives 0.17% (n = 360,000)
DUSP3 inh: blocks human VHR1 dual specificity phosphatase | P51452 | recombinant VHR phosphatase, pNPP absorbance | inhibition, % at 13.3 µM | actives 0.52% (n = 290,000); in the data active means inhibition above about 50%
Target sequence (P51452 whole entry, looked up): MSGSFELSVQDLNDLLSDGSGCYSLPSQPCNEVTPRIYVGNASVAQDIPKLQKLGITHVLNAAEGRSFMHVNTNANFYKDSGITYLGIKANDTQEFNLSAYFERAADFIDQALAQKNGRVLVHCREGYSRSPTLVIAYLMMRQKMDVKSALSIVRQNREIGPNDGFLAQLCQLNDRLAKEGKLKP
MazEF act: activators of E. coli MazEF toxin-antitoxin RNase; FAM/BHQ RNA-DNA oligo cleavage fluorescence, 5 h; activation, % at 20 µM; actives 0.32% (n = 350,000); AID 504720; in the data active means activation above about 50%
Target sequence (P0AE70 whole entry, looked up): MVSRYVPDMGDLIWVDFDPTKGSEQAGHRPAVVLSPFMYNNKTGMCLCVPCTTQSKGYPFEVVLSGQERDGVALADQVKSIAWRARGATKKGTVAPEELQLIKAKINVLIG
Anthrax LF prot: inhibitors of Bacillus anthracis lethal factor protease. P15917. multiplex microsphere protease cleavage assay, LF. inhibition, % at 10 µM. actives 0.12% (n = 360,000). AID 588501
Bead autofluor: flagged as autofluorescent in microsphere protease counterscreen. compound autofluorescence counterscreen, microsphere flow cytometry; stronger effect = higher value. fluorescence intensity (concentration not given with the values). actives 3.1% (n = 360,000). AID 624483; in the data active means fluorescence intensity above about 16000; inconclusive means no clear call, values can overlap the other calls
Each line names hits and unclear results; the compound was inactive in the other large screens. Most compounds without a hit are left out; they make up all but 4.1% or so of the library. Unless noted, no stated cut-off is given here; in the data, active means inhibition above about 30%; inconclusive means no clear call, values can overlap the other calls; inactive means below that.

COc1cc(/C=N/NC(=O)CSc2cc(C)c(Br)cc2C)ccc1O	none
CCN(CC)c1ccc(/C=C/C(=O)C2C(=O)C=C(C)OC2=O)cc1 (stereo not drawn)	BoNT F protease 154, BoNT-A LC inh2 70, Anthrax LF prot 73, Bead autofluor 66487
CN(C)S(=O)(=O)n1cc(/C=C(\NC(=O)c2ccccc2F)C(=O)N2CCCC2)c2ccccc21	none
CCOc1ccc(-c2csc(NC(=O)C3CCCO3)n2)cc1 (stereo not drawn)	Bead autofluor 21480
CC1CCN(C(=O)C(=O)c2cn(CC(=O)N3CCCCCC3)c3ccccc23)CC1	BoNT-A LC inh2 37, Anthrax LF prot 38
Clc1ccc2nc(-c3ccccc3)c(CN3CCOCC3)n2c1	Bead autofluor 23584
CCOC(=O)C1=C(C)N(CCCCCC(=O)O)C(=O)NC1c1ccc([N+](=O)[O-])cc1 (stereo not drawn)	DUSP3 inh 52
CCCCC(=O)NC(=S)Nc1ccccc1C(=O)Nc1ccccc1	BoNT-A LC inh2 inconclusive, Bead autofluor 17346
CC(C)(C)SCCNC(=O)CN(c1ccc(F)c(Cl)c1)S(C)(=O)=O	Bead autofluor 23547
C=CCn1c(Cc2ccc(OC)cc2)nnc1SCC(N)=O	Bead autofluor 22116
COc1ccc(-c2noc(C3CCCN(S(=O)(=O)c4ccc(C)c(Cl)c4)C3)n2)cc1OC (stereo not drawn)	none
CCc1nc2ccc(C(=O)N3CCN(C(=O)c4ccco4)CC3)cn2c1N(C)C(=O)Nc1ccccc1OC	none (no result: DUSP3 inh, MazEF act)
O=C(O)CCCCCN1C(=O)/C(=C\c2ccc(-c3ccc(Cl)cc3)o2)SC1=S	BoNT-A LC inh2 42.7
Cc1cc(NN)nc(NS(=O)(=O)c2ccc(Cl)cc2)n1	none
COc1ccc(OCC(=O)NC2CCCCCCC2)cc1	DUSP3 inh 56.2
Cc1ccc(OCc2nnc(SCC(=O)Nc3ccc4c(c3)OCO4)n2C)cc1	Bead autofluor 26293
Cc1cc2n(n1)C(c1sccc1C)Nc1ccccc1-2 (stereo not drawn)	BoNT F protease inconclusive, BoNT-A LC inh2 inconclusive, Anthrax LF prot inconclusive, Bead autofluor inconclusive
CCOc1ccc(Nc2nc3c(c(=O)[nH]2)CCCC3)cc1	none
OCc1ccccc1NC(=S)Nc1cccnc1	Bead autofluor 25402
O=c1[nH]c(=O)n(C2CCCCC2)c(O)c1/C=C/C=Nc1ccccc1	MazEF act 95.6
CCN(Cc1ccccc1)S(=O)(=O)c1cn(C)cn1	none
Cc1cc(SCC(=O)N/N=C/c2ccc(O)c(O)c2O)c(C)cc1Br	Bead autofluor 22001
Cc1coc2c1c(C)cc1oc(=O)c(Cc3ccccc3)c(C)c12	Bead autofluor 24793
CC(=NCc1cccnc1)c1c(O)n(-c2ccc(Cl)cc2)c(=O)[nH]c1=O	none
CS(=O)(=O)N1CCN(C(=O)Cc2cccs2)CC1	BoNT-A LC inh2 inconclusive, Bead autofluor 16441
COc1ccc(-n2c(/C=C(\C)O)nc(=O)c3c(C)cc(C)nc32)cc1	Bead autofluor 22184
Cc1sc2ncn(CC(=O)NCC(=O)N(C)C3CCCCC3)c(=O)c2c1C	Bead autofluor 22154
CCOC(=O)c1cccc(S(=O)(=O)N(CCO)Cc2cc3cc(OC)c(OC)cc3[nH]c2=O)c1	Bead autofluor 24123
Cc1ccccc1C(=O)NCCc1nnc(SCC(=O)Nc2nc(-c3ccccc3)cs2)n1C	BoNT-A LC inh2 inconclusive, Bead autofluor 20936
C/C(=N/Nc1nc(C)c(C)s1)c1cccc([N+](=O)[O-])c1	BoNT F protease inconclusive
Fc1ccc(CNCc2ccco2)cc1	none
COc1ccc(CNC(=O)c2cc3c(=O)n4ccccc4nc3n(Cc3cccnc3)c2=N)cc1	MazEF act 556.7
O=C1c2cccnc2C(=O)N1C1CCCCC1	Bead autofluor 21393
O=C(Nc1cccc(S(=O)(=O)N2CCCCC2)c1)C1CCCN1S(=O)(=O)c1ccccc1F (stereo not drawn)	none (no result: DUSP3 inh)
O=C(CCCCCn1c(SCC(=O)c2ccccc2)nc2ccccc2c1=O)NCc1ccco1	Bead autofluor 16253
CCCn1c(-c2cccnc2Cl)nc2cc(Cl)c(Cl)cc21	Bead autofluor 21449
Cc1ccc(NC(=O)c2ccc(OC(=O)c3ccco3)cc2)cc1	none
CCOC(=O)COn1c(=O)c(-c2ccccc2)[n+]([O-])c2ccccc21	Anthrax LF prot 30
CCn1c(CSc2nc(C)cc(C)n2)nnc1SCC(=O)Nc1nc(-c2ccccc2)cs1	Bead autofluor 16261
CCn1ncc(Br)c1C(=O)Nc1cc(C)on1	none
CCOC(=O)C1CCc2c(ccc3ccccc23)N1CCC#N (stereo not drawn)	none (no result: DUSP3 inh)
O=C(c1ccco1)N1CCN(C(=O)C2CC(c3ccc(Cl)cc3)=NO2)CC1 (stereo not drawn)	DUSP3 inh 58.9
COc1cccc2cc(/C(=N/O)c3ccc(Br)cc3)oc12	none
COc1ccc(/C=N\NC(=O)COc2ccccc2)c(C(=O)O)c1OC	none
COc1cnc(SCc2c(Cl)cccc2Cl)nc1Cl	Bead autofluor 20944
CCCCN1C(=O)C(=O)N(CC(=O)Nc2sc(C)c(C)c2C(=O)OC)C1=O	none (no result: DUSP3 inh)
COc1ccccc1CNC(=O)CCC(=O)N1CC(C)Sc2ccccc21 (stereo not drawn)	none
O=C(Nc1ccc2c(c1)OCO2)C1CCCN(c2nc3ccccc3s2)C1 (stereo not drawn)	Bead autofluor 18282
O=S(=O)(N=S(N1CCCCC1)N1CCCCC1)c1ccccc1	BoNT-A LC inh2 inconclusive, Bead autofluor 19826
Cc1ccc(C)c2nc(SCC(=O)NCc3cccs3)c(C#N)cc12	DUSP3 inh 53
Cc1ccc(S(=O)(=O)Nn2c(O)c(C=C3N=c4ccccc4=N3)sc2=S)cc1	none
O=C(O)c1cc(NC(=O)c2ccco2)cc(NC(=O)c2ccco2)c1	none
CCc1nn(CC(=O)Nc2cc(C)ccc2C)c(=N)s1	none
Nc1c(-c2ccccc2)n[nH]c1-c1ccccc1	BoNT-A LC inh2 inconclusive, Bead autofluor 23500
CCn1c(C)nc2cc(C(=O)NNC(=O)c3ccc(C)cc3)ccc21	none (no result: DUSP3 inh)
CCc1nc(Nc2ccc3c(c2)OCCO3)c2oc3ccccc3c2n1	Bead autofluor 17390
COc1ccc(NC(=O)c2oc3ccccc3c2NC(=O)c2ccco2)cc1	Bead autofluor 21689
NC(=O)c1ccsc1NC(=O)COC(=O)Cc1cccc2ccccc12	none
CC(=O)Oc1ccc(-c2cccc(C(=O)NCCO)c2)cc1	none
CC(=O)c1c(N2CCN(Cc3ccccc3)CC2)nc(=S)n(Cc2ccccc2)c1C	BoNT-A LC inh2 42
